The results in this text go back to PubChem BioAssay (NCATS).

Results filed as inconclusive are left out. The source made the active and inactive calls. Calls follow the shape of the dose curve; as a rule, active = well fitted curve in the direction sought with a large enough effect; inconclusive = small, poorly fitted or top-dose-only effect, or another doubt; inactive = no such curve, though single readings can be large; an effect the other way counts as inactive or inconclusive.

Sequence of Rap guanine nucleotide exchange factor 3 (Homo sapiens) (O95398 whole entry, looked up): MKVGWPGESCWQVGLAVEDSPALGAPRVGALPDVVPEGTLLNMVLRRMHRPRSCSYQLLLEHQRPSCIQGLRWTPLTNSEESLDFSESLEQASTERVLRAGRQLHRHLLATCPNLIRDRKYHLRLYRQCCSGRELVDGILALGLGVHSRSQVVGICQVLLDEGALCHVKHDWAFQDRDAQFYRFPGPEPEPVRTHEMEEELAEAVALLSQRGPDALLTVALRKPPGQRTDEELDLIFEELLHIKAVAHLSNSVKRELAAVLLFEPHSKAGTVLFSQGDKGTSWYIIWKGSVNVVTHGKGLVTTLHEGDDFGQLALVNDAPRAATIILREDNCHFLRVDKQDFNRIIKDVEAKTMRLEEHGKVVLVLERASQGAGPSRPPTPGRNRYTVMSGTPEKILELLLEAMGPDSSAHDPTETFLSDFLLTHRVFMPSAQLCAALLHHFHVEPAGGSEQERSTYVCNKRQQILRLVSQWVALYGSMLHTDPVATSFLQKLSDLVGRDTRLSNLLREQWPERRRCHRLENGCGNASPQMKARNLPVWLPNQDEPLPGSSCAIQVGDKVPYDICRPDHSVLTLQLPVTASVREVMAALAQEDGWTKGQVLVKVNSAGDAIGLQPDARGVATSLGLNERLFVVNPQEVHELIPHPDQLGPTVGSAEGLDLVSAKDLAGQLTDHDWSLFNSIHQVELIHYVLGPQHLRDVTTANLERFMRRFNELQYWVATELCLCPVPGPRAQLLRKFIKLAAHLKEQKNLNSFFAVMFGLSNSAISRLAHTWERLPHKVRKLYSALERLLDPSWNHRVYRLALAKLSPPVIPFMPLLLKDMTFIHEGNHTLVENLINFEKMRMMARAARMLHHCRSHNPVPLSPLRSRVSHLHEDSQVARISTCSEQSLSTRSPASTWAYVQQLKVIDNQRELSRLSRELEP

Test system in the first experiment: not listed separately
As to the kind of experiment: Primary qHTS for inhibitors of nuclear receptor binding SET domain protein 2 (NSD2) in an RCH-ACV wild type WT cells (2C) (AID 1645877). Also: nearly all actives have a fitted effect of over 70% in size. As to activity change, negative = cell killing: % is scaled to controls: 0 for no effect and ±100 for the full control effect. The note with it: RCH-ACV (leukaemia line) NSD2 WT (2C) viability, CellTiter-Glo, 72 h; series mostly up to 44.9 µM; activity change, negative = cell killing: at the top concentration. Background: Quantitative high-throughput screening tests each substance at several concentrations.
Turning to `COc1ccc([C@@H]2CC(=O)c3c(O)cc(O[C@@H]4O[C@H](CO[C@@H]5O[C@@H](C)[C@H](O)[C@@H](O)[C@H]5O)[C@@H](O)[C@H](O)[C@H]4O)cc3O2)cc1O`, the result was inactive.

For `CCC[C@@H]1C[C@@H](C(=O)N[C@@H]([C@H]2O[C@H](SC)[C@H](O)[C@@H](O)[C@H]2O)[C@H](C)Cl)N(C)C1`, the “activity change, negative = cell killing” value is -6.41% (inactive).

As to `C=CC[N+]1([C@H]2C[C@H]3[C@@H]4CC[C@H]5C[C@H](O)[C@@H](N6CCOCC6)C[C@]5(C)[C@H]4CC[C@]3(C)[C@H]2OC(C)=O)CCCC1`, the “activity change, negative = cell killing” value is 0.222% (inactive).

Take `CC(C)Cc1ccc([C@@H](C)C(=O)NS(C)(=O)=O)cc1`: the “activity change, negative = cell killing” value was 1.14% (inactive).

Regarding `CC[C@H](CC[C@@H](C)[C@H]1CC[C@H]2[C@@H]3CC=C4C[C@@H](O)CC[C@]4(C)[C@H]3CC[C@]12C)C(C)C`, the “activity change, negative = cell killing” value was -19.2% (inactive).

On to `CC[C@H]1OC(=O)[C@H](C)[C@@H](O[C@H]2C[C@@](C)(OC)[C@@H](O)[C@H](C)O2)[C@H](C)[C@@H](O[C@@H]2O[C@H](C)C[C@H](N(C)C)[C@H]2O)[C@](C)(O)C[C@@H](C)CN(C)[C@H](C)[C@@H](O)[C@]1(C)O`, for which the “activity change, negative = cell killing” value is -28% (inactive).

As to `CC(=O)NCCCS(=O)(=O)O`, the “outcome” value was “inactive [at 17.3 µM]”.

For `N[C@@H](Cc1cc(I)c(Oc2ccc(O)c(I)c2)c(I)c1)C(=O)O`, the “activity change, negative = cell killing” value was -22.7% (inactive).

A further experiment has as its target Rap guanine nucleotide exchange factor 3 (Homo sapiens) (UniProt O95398). As to the kind of experiment: Confirmatory qHTS for agonist of cAMP-regulated guanine nucleotide exchange factor 3 (EPAC1) (AID 1645881).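 Also: EPAC1 catalysed release of BODIPY-GDP from Rap1B seen as fluorescence loss; nearly all actives have a fitted effect of over 75% in size.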 The note with it: EPAC1 Rap1B BODIPY-GDP exchange fluorescence, 100% = cAMP control response; series mostly up to 154 µM; activation: at the top concentration.
Turning to `CCCCC(=O)O[C@H]1CC[C@H]2[C@@H]3CCc4cc(O)ccc4[C@H]3CC[C@]12C`, the “activation” value is 0.693% (inactive).

As to `NC(=O)Oc1ccc(Cc2ccccc2)cc1`, the “activation” value was 6.65% (inactive).

Take `O=C(NNCS(=O)(=O)O)c1ccncc1`: the “activation” value is 7.34% (inactive).

As for `C=CC[C@@H]1/C=C(\C)C[C@H](C)C[C@H](OC)[C@H]2O[C@@](O)(C(=O)C(=O)N3CCCC[C@H]3C(=O)O[C@H](/C(C)=C/[C@@H]3CC[C@@H](O)[C@H](OC)C3)[C@H](C)[C@@H](O)CC1=O)[C@H](C)C[C@@H]2OC`, the “activation” value was -33.3% (inactive).

Consider `COc1cc(NCCCC(C)N)c2ncccc2c1` (centres undefined), for which the “activation” value was 9.22% (inactive).

With `CCOC(=O)Oc1c(OC)cc(C(=O)O[C@@H]2C[C@@H]3CN4CCc5c([nH]c6cc(OC)ccc56)[C@H]4C[C@@H]3[C@H](C(=O)OC)[C@H]2OC)cc1OC`, the “activation” value is 2.55% [at 51.3 µM] (inactive).

Turning to `CC(C)[C@@H](C)/C=C/[C@@H](C)[C@H]1CC[C@H]2/C(=C/C=C3\C[C@@H](O)CC[C@@H]3C)CCC[C@]12C`, the “activation” value was 0.0854% (inactive).

For `C=CC(C)(O)CC/C=C(\C)CCC=C(C)C` (centres undefined), the “activation” value was -20.1% (inactive).

Take `COc1ccc2c(c1)N(C[C@H](C)CN(C)C)c1ccccc1S2`: the “activation” value is 10.8% [at 83.5 µM] (inactive).

Take `CSc1nc2cc(Oc3cccc(Cl)c3Cl)c(Cl)cc2[nH]1`: the “activation” value was 0.0832% (inactive).

Turning to `O=C(O)c1cc(N=Nc2ccc(O)c(C(=O)O)c2)ccc1O`, the “activation” value is -6.46% (inactive).

Turning to `COc1ccc(/C=C/C(=O)O)cc1`, the “activation” value is 7.61% (inactive).

The target in another experiment is Rap guanine nucleotide exchange factor 4 (Homo sapiens) (UniProt Q8WZA2). The experiment in a line: Confirmatory qHTS for agonist of cAMP-regulated guanine nucleotide exchange factor 4 (EPAC2) (AID 1645884).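 Also: nucleotide exchange releases bodipy-GDP from Rap1 and this lowers its fluorescence; % is scaled to controls: 0 for no effect and ±100 for the full control effect; nearly all actives have a fitted effect of over 65% in size.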 The note with it: EPAC2 GEF activity, Rap1B-BODIPY-GDP fluorescence, percent relative to cAMP agonist control; series mostly up to 154 µM; activation: at the top concentration.
Sequence of Rap guanine nucleotide exchange factor 4 (Homo sapiens) (Q8WZA2 whole entry, looked up): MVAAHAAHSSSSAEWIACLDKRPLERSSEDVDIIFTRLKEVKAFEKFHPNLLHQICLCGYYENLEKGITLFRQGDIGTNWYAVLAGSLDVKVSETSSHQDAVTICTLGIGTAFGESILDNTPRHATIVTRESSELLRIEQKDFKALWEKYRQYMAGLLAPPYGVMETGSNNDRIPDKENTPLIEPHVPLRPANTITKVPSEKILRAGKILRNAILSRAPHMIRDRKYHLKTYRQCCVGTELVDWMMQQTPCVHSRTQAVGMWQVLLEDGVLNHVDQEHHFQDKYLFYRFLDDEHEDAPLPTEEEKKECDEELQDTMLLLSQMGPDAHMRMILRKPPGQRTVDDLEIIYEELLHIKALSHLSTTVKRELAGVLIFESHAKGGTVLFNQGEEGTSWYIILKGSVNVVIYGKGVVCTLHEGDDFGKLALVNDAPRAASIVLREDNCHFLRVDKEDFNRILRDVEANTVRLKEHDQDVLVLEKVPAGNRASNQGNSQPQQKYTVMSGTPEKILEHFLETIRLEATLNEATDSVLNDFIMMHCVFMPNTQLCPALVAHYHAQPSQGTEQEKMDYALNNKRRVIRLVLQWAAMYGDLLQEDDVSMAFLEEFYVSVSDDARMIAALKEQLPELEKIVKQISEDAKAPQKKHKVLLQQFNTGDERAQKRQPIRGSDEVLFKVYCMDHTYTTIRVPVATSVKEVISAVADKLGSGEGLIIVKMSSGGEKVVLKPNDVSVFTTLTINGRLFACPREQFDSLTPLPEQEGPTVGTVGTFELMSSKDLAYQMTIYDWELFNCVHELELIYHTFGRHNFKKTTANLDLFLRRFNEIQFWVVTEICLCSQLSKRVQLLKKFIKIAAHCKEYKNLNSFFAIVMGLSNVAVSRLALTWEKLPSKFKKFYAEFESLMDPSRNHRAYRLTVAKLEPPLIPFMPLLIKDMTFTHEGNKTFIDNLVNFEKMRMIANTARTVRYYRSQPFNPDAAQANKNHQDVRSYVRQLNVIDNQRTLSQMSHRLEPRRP
For the molecule `CCCCC(=O)O[C@H]1CC[C@H]2[C@@H]3CCc4cc(O)ccc4[C@H]3CC[C@]12C`, the “activation” value was 9.51% (inactive).

Take `NC(=O)Oc1ccc(Cc2ccccc2)cc1`: the “activation” value is 8.61% (inactive).

Turning to `O=C(NNCS(=O)(=O)O)c1ccncc1`, the “activation” value was 16.1% (inactive).

On to `C=CC[C@@H]1/C=C(\C)C[C@H](C)C[C@H](OC)[C@H]2O[C@@](O)(C(=O)C(=O)N3CCCC[C@H]3C(=O)O[C@H](/C(C)=C/[C@@H]3CC[C@@H](O)[C@H](OC)C3)[C@H](C)[C@@H](O)CC1=O)[C@H](C)C[C@@H]2OC`, for which the “activation” value was -17.7% (inactive).

Turning to `COc1cc(NCCCC(C)N)c2ncccc2c1` (centres undefined), the “activation” value is 2.45% (inactive).

With `CCOC(=O)Oc1c(OC)cc(C(=O)O[C@@H]2C[C@@H]3CN4CCc5c([nH]c6cc(OC)ccc56)[C@H]4C[C@@H]3[C@H](C(=O)OC)[C@H]2OC)cc1OC`, the “activation” value was 9.81% [at 51.3 µM] (inactive).

Take `CC(C)[C@@H](C)/C=C/[C@@H](C)[C@H]1CC[C@H]2/C(=C/C=C3\C[C@@H](O)CC[C@@H]3C)CCC[C@]12C`: the “activation” value was -13.5% (inactive).

For the molecule `C=CC(C)(O)CC/C=C(\C)CCC=C(C)C` (centres undefined), the “activation” value was -8.92% (inactive).

As to `COc1ccc2c(c1)N(C[C@H](C)CN(C)C)c1ccccc1S2`, the “activation” value was 20.3% [at 83.8 µM] (inactive).

For the molecule `CSc1nc2cc(Oc3cccc(Cl)c3Cl)c(Cl)cc2[nH]1`, the “activation” value is 9.55% (inactive).

For `O=C(O)c1cc(N=Nc2ccc(O)c(C(=O)O)c2)ccc1O`, the “activation” value was -6.46% (inactive).

For the molecule `COc1ccc(/C=C/C(=O)O)cc1`, the “activation” value was 7.5% (inactive).

For a further experiment the target is unchanged. As to the kind of experiment: Confirmatory qHTS for antagonist of cAMP-regulated guanine nucleotide exchange factor 4 (EPAC2) (AID 1645885). Also: nearly all actives have a fitted effect of over 25% in size. Also: potency is read from the fitted curve at half-maximal effect. As to activity change, negative = inhibition: % is scaled to controls: 0 for no effect and ±100 for the full control effect. To be noted: EPAC2 Rap1B-BODIPY-GDP exchange fluorescence, biochemical; series mostly up to 114 µM; activity change, negative = inhibition: at the top concentration.
Consider `CCCCC(=O)O[C@H]1CC[C@H]2[C@@H]3CCc4cc(O)ccc4[C@H]3CC[C@]12C`, for which the “activity change, negative = inhibition” value is 21.7% (inactive).

As for `NC(=O)Oc1ccc(Cc2ccccc2)cc1`, the “activity change, negative = inhibition” value was -26.3% (inactive).

With `O=C(NNCS(=O)(=O)O)c1ccncc1`, the “activity change, negative = inhibition” value was 3.02% (inactive).

As to `COc1cc(NCCCC(C)N)c2ncccc2c1` (centres undefined), the “activity change, negative = inhibition” value was -8.26% (inactive).

With `C=CC(C)(O)CC/C=C(\C)CCC=C(C)C` (centres undefined), the Potency is 44.1 µM (active).

In the case of `COc1ccc2c(c1)N(C[C@H](C)CN(C)C)c1ccccc1S2`, the “activity change, negative = inhibition” value is 12.6% [at 62.5 µM] (inactive).

`COc1ccc(/C=C/C(=O)O)cc1`: the “activity change, negative = inhibition” value was 0.357% (inactive).
